Assay results taken from PubChem BioAssay AID1851 (National Center for Advancing Translational Sciences (NCATS), 2009).
Values joined by “and” are separate entries in the source; they are usually repeats but may differ in a detail not shown here. Equal entries are not always repeated. The campaign covered roughly 16,000 compounds. About 5,700 (36%) were called active. About 24% were inconclusive and are not listed. The list shows a part of the results. Unmarked numbers belong to inactive results. The call rests on the fitted dose curve; in most records, active means well fitted curve in the direction sought with a large enough effect; inconclusive means small, poorly fitted or top-dose-only effect, or effect the other way; inactive means no such curve, though single readings can be large or run the other way. Square brackets hold non-standard residues; d marks the D form. Peptide text beside a SMILES is read from it.

target: Cytochrome P450 1A2 (Homo sapiens) (UniProt P05177); experiment: Cytochrome panel assay with activity outcomes; details: recombinant CYP, pro-luciferin dealkylation, luminescence, p450-cyp1a2; series mostly up to 57.1 µM
Sequence (P05177 whole entry, looked up): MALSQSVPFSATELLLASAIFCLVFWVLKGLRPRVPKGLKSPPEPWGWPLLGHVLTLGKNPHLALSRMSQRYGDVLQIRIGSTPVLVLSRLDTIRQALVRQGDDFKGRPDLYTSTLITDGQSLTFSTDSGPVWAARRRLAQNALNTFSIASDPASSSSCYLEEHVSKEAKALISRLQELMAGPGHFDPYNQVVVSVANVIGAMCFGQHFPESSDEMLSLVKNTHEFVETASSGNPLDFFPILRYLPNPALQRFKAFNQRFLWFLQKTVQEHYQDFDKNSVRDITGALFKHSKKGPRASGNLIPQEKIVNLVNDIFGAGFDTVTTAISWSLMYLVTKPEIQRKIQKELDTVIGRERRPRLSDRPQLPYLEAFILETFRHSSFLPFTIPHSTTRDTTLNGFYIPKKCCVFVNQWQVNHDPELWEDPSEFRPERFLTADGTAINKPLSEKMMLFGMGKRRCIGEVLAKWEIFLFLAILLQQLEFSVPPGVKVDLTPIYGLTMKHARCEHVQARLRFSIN
On the % scale 0 is the no-effect control and ±100 the full control effect.

| Compound | activity, negative = inhibition | AC50 |
| --- | --- | --- |
| COc1cc2nc(N3CCN(C(=O)[C@@H]4CCCO4)CC3)nc(N)c2cc1OC | – | inactive |
| CN(C)c1nc(NCc2ccccc2)nc(N/N=C/c2ccc(Cl)cc2Cl)n1 | – | inactive |
| NC1=NC2(CCCCC2)N=C(Nc2ccc(F)cc2F)N1 | – | inactive |
| Cc1nn(-c2ccc(F)cc2)c(Cl)c1/C=C(\CCC(=O)O)c1nc2ccccc2s1 | – | inactive |
| NCCC(=O)NCCc1cnc[nH]1 | – | inactive |
| O=C(O)CCC(=O)Nc1ccc(C(=O)N2CCCCC2)cc1 | – | inactive |
| Cc1ccc(C(=O)NCCCN2CCOCC2)cc1N1CCCC1=O | – | inactive |
| CN(C)Cc1ccc(O)c(CN(C)C)n1 | -8.37% [at 11.4 µM] | – |
| CN=C1N[C@H](c2ccccc2)N(c2ccccc2)S1 | – | 1.26 µM (active) |
| COc1cc(/C=C(\C#N)C(N)=O)cc(CSc2nc3ccccc3s2)c1O | – | 1.26 µM (active) |
| CCOc1ccc(N2C(=O)c3cccnc3C2=O)cc1 | – | inactive |
| C/C(=N/O)[C@@H]1C[C@H](CC(=O)O)C1(C)C | -2.9% [at 11.4 µM] | – |
| NC(=O)c1cc[n+](CC2=C(C(=O)O)N3C(=O)[C@@H](NC(=O)[C@H](c4ccccc4)S(=O)(=O)[O-])[C@@H]3SC2)cc1 | – | inactive |
| COc1ccc(OC)c2[nH]c(=O)c(CCNC(=O)COc3ccccc3)cc12 | – | 11.2 µM (active) |
| COc1cc(C)ccc1OCCCOc1ccccc1Cl | – | 2.51 µM (active) |
| OC(CCCN1CCCCC1)(c1ccccc1)c1ccccc1 | – | inactive |
| COC(=O)CSc1nnc(CNc2ccc(Cl)cc2)n1-c1ccccc1 | – | 12.6 µM (active) |
| N#Cc1cccc(C(c2nnnn2C2CCCC2)N2CCCCCC2)c1 (stereo not drawn) | – | inactive |
| CCOC(=O)C(=CNCC(=O)O)C(=O)OCC | – | inactive |
| CCNc1ncc2nc(C)c(=O)n(C)c2n1 | – | 5.01 µM (active) |
| O=C(Cn1c(-c2cscn2)nc2ccccc21)Nc1cc(F)ccc1F | – | 2.51 µM (active) |
| Nc1ccc2c3c(cccc13)C(=O)NC2=O | – | 1 µM (active) |
| O=C(c1ccncc1)N1CCC[C@@]2(CCN(c3ccccc3)C2)C1 | – | inactive |
| C=CCSc1nnc(NC(=O)COc2ccc3ccccc3c2)s1 | – | inactive |
| CCOC(=O)CCN1C(=O)[C@H]2[C@@H]3[C@H](O)[C@H](O)CC(=O)[C@H]3CC[C@H]2C1=O | -2.79% [at 11.4 µM] and -9.9% [at 11.4 µM] | – |
| COCCn1c(=O)c(-c2ccccc2)nc2cnc(Oc3ccccc3)nc21 | – | 1.58 µM (active) |

| Compound | activity, negative = inhibition | AC50 |
| --- | --- | --- |
| COc1ccccc1NC(=O)c1sc2ncn(Cc3ccccc3C)c(=O)c2c1C | – | 3.16 µM (active) |
| O=C(O)c1ccc(NS(=O)(=O)Cc2ccccc2)cc1 | -12.1% [at 11.4 µM] | – |
| COc1ccc(S(=O)(=O)Nc2ccc(S(=O)(=O)N3CCCCC3)cc2)cc1C | – | inactive |
| COc1ccccc1CNc1cc(-c2cccc(NS(C)(=O)=O)c2)ncn1 | – | 15.8 µM (active) |
| CCN(CC)CCOC(=O)c1c(C)n(C)c2ccc(OC)cc12 | – | 1.41 µM (active) |
| O[C@]1(c2ccccc2)c2ccccc2NC2=NCCN21 | -14.8% [at 11.4 µM] | – |
| Nc1nc2c(ncn2COC(CO)CO)c(=O)[nH]1 | – | inactive |
| C=CCOc1c(Br)cc(CNc2ccc(NC(=O)C(C)C)c(OC)c2)cc1OC | – | 15.8 µM (active) |
| Clc1ccc(COc2ccccn2)cc1Cl | – | inactive |
| O=C(CCCN1CCC(O)(c2cccc(C(F)(F)F)c2)CC1)c1ccc(F)cc1 | – | inactive |
| O=C(COc1ccc(Cl)cc1)N(Cc1ccccc1)c1ccccn1 | – | 2.24 µM (active) |
| Cc1cc(C)cc(N2C(=O)CC(Sc3nnnn3-c3ccccc3)C2=O)c1 (stereo not drawn) | – | inactive |
| CC(C)c1cccc2c([Si](C)(C)C)c3c(nc12)-c1cccc(=O)n1C3 | – | 15.8 µM (active) |
| Cc1ccc(C(=O)Nc2cccc(-c3cnc4ccccc4n3)c2)cc1 | – | 0.891 µM (active) |
| C[C@@H](CN(C)C)CN1c2ccccc2CCc2ccccc21 | – | inactive |
| NCC(=O)N[C@H](CO)C(=O)O (H-Gly-[dS]-OH) | -8.79% [at 11.4 µM] | – |
| C#CCCCO/N=C1/C[C@@H](O)[C@@H](O)[C@@H]2[C@@H]3C(=O)N(CCC(=O)OCC)C(=O)[C@H]3CC[C@@H]12 | -0.481% [at 11.4 µM] | – |
| CCNc1ncc2nc(-c3cc(F)cc(F)c3)c(=O)n(CCOC)c2n1 | – | 3.16 µM (active) |
| Cc1ccc(-n2nc3c(c2NC(=O)c2cccs2)CSC3)cc1 | – | 1.58 µM (active) |
| c1ccc(CCc2nc(-c3ccccc3)no2)cc1 | – | 2.82 µM (active) |
| C/C(CCN1CCCc2nc(C)c(C)cc21)=N\OC[C@@H](O)[C@@H]1O[C@@H]2OC(C)(C)O[C@@H]2[C@H]1O | 1.1% [at 11.4 µM] | – |
| CC(/C=N/NC(=O)Cc1cccs1)=C\c1ccco1 | – | 11.2 µM (active) |
| Cn1c(=O)c2cn(-c3ccccc3)cc2n(C)c1=O | – | 1.78 µM (active) |
| COc1ccc2sc3ccccc3c(=O)c2c1OC | – | 3.55 µM (active) |
| COC(=O)C1C(=O)C2=C(CC1C)NC(=O)CC2c1cccc(C)c1 (stereo not drawn) | – | inactive |
| CN1CCN(c2ncc3nc(-c4ccccc4)c(=O)n(Cc4ccc(F)cc4)c3n2)CC1 | – | inactive |

| Compound | activity, negative = inhibition | AC50 |
| --- | --- | --- |
| c1ccc2c(CC3=NCCN3)cccc2c1 | – | inactive |
| O=C1CCC(c2ccc(-n3ccnc3)cc2)=NN1 | – | 0.158 µM (active) |
| CO[C@H]1COC(=O)[C@@H](C)COC(=O)[C@@H](Cc2ccccc2)NC(=O)C/C=C\[C@H]1C | 4.52% [at 11.4 µM] | – |
| O=C(Nc1cnn(Cc2ccc(Cl)cc2Cl)c1)c1cc(-c2cccs2)on1 | – | 2.51 µM (active) |
| CCCN(CCC)S(=O)(=O)c1ccc(C(=O)O)cc1 | – | inactive |
| Cc1noc(NS(=O)(=O)c2ccc(NC(=O)CC34CC5CC(CC(Br)(C5)C3)C4)cc2)c1C | – | inactive |
| CCCCCCN1Cc2ccccc2C1 | – | 12.6 µM (active) |
| C/C(CCN1CCc2nc(-c3ccccc3)c(-c3ccccc3)cc2C1)=N\O[C@@H](C)c1cn([C@@H]2COC[C@@H]2O)nn1 | -3.92% [at 11.4 µM] | – |
| O=C(Nc1cccc(C(F)(F)F)c1)c1ccc(Cn2cc(Br)cn2)o1 | – | 2 µM (active) |
| O=C(Nc1ccccc1N1CCN(C(=O)c2ccccc2)CC1)c1cc(Br)ccc1Cl | – | inactive |
| N#Cc1ccc(CN2CCC3(CC2)CCN(C(=O)c2ccncc2)CC3)cc1 | – | inactive |
| CCOC(=O)C(=CNc1cccc(C)c1C)C(=O)OCC | – | inactive |
| CC1CC(C)CN(CCCNC(=O)C2CCCN(c3nnc(N4CCCC4=O)s3)C2)C1 (stereo not drawn) | – | inactive |
| O=C(NCCc1c[nH]c2ccccc12)C1CCN(c2nnc(N3CCCC3=O)s2)CC1 | – | 20 µM (active) |
| Clc1ccc2oc(-c3cccnc3)nc2c1 | – | 1.41 µM (active) |
| CC(=O)OC1CCC(OC(C)=O)c2c1n([O-])c(C)c(C)[n+]2=O (stereo not drawn) | – | inactive |
| OCc1ccc(-c2nn(Cc3ccccc3)c3ccccc23)o1 | – | 1.58 µM (active) |
| Nc1nc(N)c2[nH]cnc2n1 (tested in a mixture with another compound) | -5.45% [at 2.29 µM] | – |
| COc1cc(N)c(Cl)cc1C(=O)OCCCN1CCCCC1 | – | inactive |
| CCCOc1ccc(CSC(CC(=O)O)C(=O)O)cc1 (stereo not drawn) | – | inactive |
| N#Cc1ccc(-c2ccc(F)cc2)nc1Oc1ccc(Cl)c(Cl)c1 | – | 1 µM (active) |
| Clc1cccc(Cl)c1NC1=NCCN1 | – | inactive |
| COc1ccc(O[C@H]2C=C[C@@H](c3ccccc3)O[C@@H]2CO/N=C(\C)CCN2CCCc3nc(C)c(C)cc32)cc1 | -4.49% [at 11.4 µM] | – |
| COCCn1c(=O)c(-c2cccc(C#N)c2)nc2cnc(Oc3ccccc3)nc21 | – | 15.8 µM (active) |
| CCCCNc1nc(SC)nc2nc[nH]c12 | – | 0.316 µM (active) |
| CCOc1ccc(CC(=O)Nc2sc(Cc3ccccc3)c(C)c2C(N)=O)cc1OCC | – | inactive |

| Compound | activity, negative = inhibition | AC50 |
| --- | --- | --- |
| CN1CCN([C@@H](c2ccccc2)c2ccc(Cl)cc2)CC1 | – | inactive |
| O=[N+]([O-])c1ccc(Cl)c(-c2ccc(/C=N/c3c(-c4ccco4)nc4ccccn34)o2)c1 | – | inactive |
| Cc1ccccc1Cn1cc(NC(=O)CSc2nc3c(c(C(F)(F)F)n2)CCc2ccccc2-3)cn1 | – | 7.08 µM (active) |
| COc1ccc(C2CC(=O)c3cnc(Nc4cc(C)cc(C)c4)nc3C2)cc1 (stereo not drawn) | – | 14.1 µM (active) |
| O=[N+]([O-])c1cccnc1NCCNc1ncc(C(F)(F)F)cc1Cl | – | 2 µM (active) |
| Cc1cc(NC(=O)C2CCCC2)n(-c2nc3ccccc3[nH]2)n1 | – | 2.82 µM (active) |
| N#Cc1ccc(C(c2nnnn2Cc2ccccc2)N2CCCC2)cc1 (stereo not drawn) | – | inactive |
| Cn1ncc2c(NCCc3ccccc3)nc(Cl)nc21 | – | 2.51 µM (active) |
| COc1ccc2cc1Oc1ccc(cc1)C[C@@H]1c3c(cc(OC)c4c3Oc3cc5c(cc3O4)CCN[C@H]5C2)CCN1C | -14.6% [at 11.4 µM] | – |
| Cc1cc2c(c(=O)o1)[C@H](O)[C@H]1O[C@@H]1C2=O | 2.69% [at 11.4 µM] | – |
| COCCNc1ccnc(-c2c(C)noc2C)n1 | – | 2.51 µM (active) |
| COc1ccc(S(=O)(=O)NCc2ccc(C(=O)N3CCN(c4ccccn4)CC3)cc2)cc1 | – | inactive |
| CCC(C(=O)c1ccccc1)N(C(=O)c1ccccc1Cl)N1C(=O)C2C3C=CC(C3)C2C1=O (stereo not drawn) | – | inactive |
| O=C(O)c1cccc(C(=O)O)c1S(=O)Cc1ccccc1 (stereo not drawn) | -2.43% [at 11.4 µM] | – |
| COc1ccc([C@@H]2CC(=O)c3c(O)cc(O[C@H]4O[C@@H](CO[C@H]5O[C@@H](C)[C@@H](O)[C@@H](O)[C@@H]5O)[C@@H](O)[C@@H](O)[C@@H]4O)cc3O2)cc1O | – | inactive |
| O=C(c1ccco1)N1CCC2(CC1)CN(Cc1cc(C(F)(F)F)cc(C(F)(F)F)c1)C2 | – | inactive |
| CCOc1ccc(C(=O)Cc2cc(OC)c(OC)cc2[N+](=O)[O-])cc1 | – | inactive |
| COc1cccc(-c2nc(N(C)Cc3ccco3)c3ccccc3n2)c1 | – | 0.316 µM (active) |
| CCC/C=C(\CCC)C(NC(=O)Oc1ccc(F)cc1)c1ccc(C(=O)OC)cc1 (stereo not drawn) | – | inactive |
| CCCS(=O)(=O)N1CCCC(C(=O)NCCN(C)Cc2ccccc2)C1 (stereo not drawn) | – | inactive |
| N#CCSc1nc2cc(C(=O)N3CCCC3)ccc2c(=O)n1Cc1ccccc1 | – | 15.8 µM (active) |
| C[C@H]1CC(C)(C)C[C@@](OCCN2CCCCC2)(c2ccccc2)C1 | 0.209% [at 11.4 µM] | – |
| c1ccc(CNc2ccnc(-c3ccc4c(c3)OCO4)n2)cc1 | – | 0.398 µM (active) |
| COc1ccc(-n2c(-c3cnccn3)n[nH]c2=S)cc1 | – | inactive |
| CCN(CC)CC[n+]1ccc2c(C)c3[nH]c4ccc(O)cc4c3c(C)c2c1 | – | 3.16 µM (active) |
